# Results filed as inconclusive are left out. Active and inactive are the calls of the source. Calls follow the shape of the dose curve; as a rule, active = well fitted inhibition curve with a large enough effect; inconclusive = small, poorly fitted or top-dose-only effect; inactive = flat fitted curve, though single readings scatter.
# Assay: Identification of antibody-drug conjugate (ADC) payloads which are substrates of ATP-binding cassette drug efflux transporters: ABCB1-HEK293-MDR-19 cell line
# Settings: HEK293 ABCB1 (MDR-19) viability, CellTiter-Glo, 48 h
# Text: Antibody-drug conjugates (ADCs) feature an antibody recognizing a specific protein joined to a potent toxic payload. Numerous antibody-drug conjugates have received FDA approval; however, clinical resistance arises. Resistance mechanisms include decreased expression or mutation of the antibody target, impaired payload release, or increased expression of ATP-binding cassette (ABC) efflux transporters associated with multidrug resistance. We therefore sought to characterize the interaction of ABC multidrug transporters with ADC payloads. We performed a high-throughput screen with 27 common ADC payloads using cells lines expressing ABC transporters P-glycoprotein (P-gp, encoded by ABCB1) or ABCG2 (encoded by ABCG2). Confirmatory assays were also performed using cells transfected to express P-gp, ABCG2, or MRP1 (encoded by ABCC1). Several commonly used ADC payloads were substrates of P-gp, including calicheamicin gamma1, monomethyl auristatin E, DM1, and DM4. All the pyrrolobenzodiazepines tested - SJG136, SGD-1882, SG2057, and SG3199 - were substrates of P-gp, ABCG2, and MRP1. […] These findings highlight the risk of transporter-mediated resistance with certain ADC payloads and underscore the importance of selecting payloads that evade ABC transporter recognition in future ADC development.
# HEK-293 cells were transfected with empty vector (pcDNA) or vector containing the human ABCB1 (MDR-19), ABCG2 (R-5), or ABCC1 gene (MRP1) and were maintained in EMEM with 2 mg/mL G418 added to maintain transporter expression. The HeLa derivative KB-3-1 and the P-gp overexpressing KB-8-5-11 subline were maintained in DMEM; KB-8-5-11 additionally received 100 ng/mL colchicine. H460 parental cells were obtained from the Division of Cancer Treatment and Diagnosis Tumor Repository, National Cancer Institute at Frederick, MD and were cultured in RPMI. The ABCG2 expressing subline H460 MX20 was generated by selecting H460 cells in 20 nM mitoxantrone. Media in all cases was supplemented with 10% FBS and 1% penicillin-streptomycin. We explored 27 common ADC payloads, in two orthogonal, paired cell line sets-a drug selected and transfected set for each transporter--to identify substrates of the ABC transporters P-gp and ABCG2. Compounds were sourced from Levena Biopharma (San Diego, CA), Selleck Chem (Houston, TX), ChemieTek (Indianapolis, IN), or Microsource Discovery Systems (Gaylordsville, CT). Screening was performed as previously described. Briefly, cells were plated at a density of 500 cells/well in 1536 well plates with compounds added using a 1536-head pin tool (Kalypsys, San Diego CA). Cells were incubated with cytotoxic drugs and processed with CellTiter Glo reagent (Promega, Madison, WI) to determine viability after 48 hours. P-gp substrates were identified by comparing compound activity between paired sets of low-expressing (sensitive) and over-expressing (resistant) cell lines.
row,Structure (SMILES),Potency
1,COc1cc2cc(C(=O)N3C[C@@H](CCl)c4c3cc(O)c3ccccc43)[nH]c2c(OC)c1OC,1.2 nM (active)
2,CC[C@H](C)[C@@H]([C@@H](CC(=O)N1CCC[C@H]1[C@H](OC)[C@@H](C)C(=O)N[C@H](C)[C@@H](O)c1ccccc1)OC)N(C)C(=O)[C@@H](NC(=O)[C@H](C(C)C)N(C)C)C(C)C,66.6 nM (active)
3,COc1cc2cc(c1Cl)N(C)C(=O)C[C@H](OC(=O)[C@H](C)N(C)C(=O)CCS)[C@]1(C)OC1[C@H](C)C1C[C@@](O)(NC(=O)O1)[C@H](OC)/C=C/C=C(\C)C2 (stereo partly specified),298 nM (active)
4,COc1cc2cc(c1Cl)N(C)C(=O)C[C@H](OC(=O)C(C)C)[C@]1(C)O[C@H]1[C@H](C)[C@@H]1C[C@@](O)(NC(=O)O1)[C@H](OC)C=CC=C(C)C2,14.9 nM (active)
5,CC[C@@]1(O)C(=O)OCc2c1cc1n(c2=O)Cc2cc3ccccc3nc2-1,13.3 nM (active)
6,COc1cccc2c1C(=O)c1c(O)c3c(c(O)c1C2=O)C[C@@](O)(C(=O)CO)CC3OC1CC(N2CCOC(OC)C2)C(O)C(C)O1 (stereo partly specified),1.7 nM (active)

# Source: PubChem BioAssay AID2061318 (National Center for Advancing Translational Sciences (NCATS), 2025)
